Compounds with a hit are over-represented: about 1.4% of the library has one in this group of screens.
Polio RdRp inh: poliovirus RNA polymerase inhibition. P03300. % elongation, % (compound at 16.7 µg/mL). poliovirus polymerase elongation, fluorescence polarization; active compounds read low. 0.66% of 150,000 active; in the data active = % elongation below about 90%
Target sequence (P03300 1749-2209 limits assumed): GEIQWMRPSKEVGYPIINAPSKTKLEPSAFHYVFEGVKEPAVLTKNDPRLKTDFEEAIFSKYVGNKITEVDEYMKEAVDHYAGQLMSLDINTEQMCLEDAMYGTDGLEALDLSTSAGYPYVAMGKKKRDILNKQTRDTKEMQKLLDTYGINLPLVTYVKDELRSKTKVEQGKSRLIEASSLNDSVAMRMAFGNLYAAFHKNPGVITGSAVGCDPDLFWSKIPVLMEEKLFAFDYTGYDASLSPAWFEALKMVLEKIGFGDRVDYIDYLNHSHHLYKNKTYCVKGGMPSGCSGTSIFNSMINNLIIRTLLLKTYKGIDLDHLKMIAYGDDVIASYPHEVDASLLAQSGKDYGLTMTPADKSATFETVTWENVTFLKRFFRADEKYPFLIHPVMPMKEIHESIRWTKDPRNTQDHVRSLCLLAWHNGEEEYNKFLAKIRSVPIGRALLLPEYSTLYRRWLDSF
MbtI inh: inhibitors of Mycobacterium tuberculosis siderophore enzyme MbtI | purified MbtI enzyme, fluorescence intensity read-out | inhibition, % (no concentration beside the values) | 0.89% of 100,000 active; in the data active = inhibition mostly above about 56%, no sharp cut-off; inactive = mostly below about 77%
MenB inh: Mtb MenB enzyme inhibition; MenB enzyme assay, absorbance read-out; inhibition, % (no concentration beside the values); P9WNP5; AID 540299; 0.43% of 100,000 active; in the data active = inhibition above about 21%, passing the limit was not always enough
The depositor's hits bear a star; i = inactive; nt = no result given; + = active, no number.

SMILES	Polio RdRp inh	MbtI inh	MenB inh
CCC(=O)Nc1ccc(C(=O)CSc2ncc(C#N)c(N)n2)cc1OC	100	-21	-14
Cn1c(C(=O)N2CCc3ccccc32)cc2sccc21	101	-7	-10
O=C(Nc1ccc(F)c(F)c1)c1cnn(-c2ccccc2)n1	90*	29	-43
O=C(CSc1ccc(-c2cccs2)nn1)c1cccs1	98	18	-17
O=C(CSC1=NCCN1)N1CCc2ccccc21	99	4	nt
CC(C)c1nnc2sc(-c3cccc4ccccc34)nn12	100	94	-57
Cc1cc(NC(=O)Nc2cn(C)c(=O)c3ccccc23)no1	91	-20	3
O=C(c1cccs1)N1CCN(C/C=C/c2ccccc2)CC1	101	-7	43*
COc1cc(-c2ccc(/C=C3\SC(=N)N(c4nccs4)C3=O)o2)c(OC)cc1Cl	113	56*	-29
C/C(=N\NC(=O)COc1ccccc1C)c1ccccc1O	108	1	-37
CC1=Nc2ccccc2N=C(NC(=O)C(C)N2C(=O)c3ccccc3C2=O)C1c1ccccc1 (centres undefined)	nt	-7	nt
CC(=C1C(=O)c2ccccc2C1=O)N1CCc2ccccc2C1	89*	13	-65
CN(C)C(CN)Cc1ccccc1 (centres undefined)	104	-30	6
O=S(=O)(Cc1ccccc1)c1ccccc1	108	-16	-11
O=C(O)CCC(=O)c1ccc(Br)cc1	90*	-11	nt
Cc1cc(NC(=O)CSC2=Nc3ccccc3CS2)no1	102	0	-3
c1ccc2nc(Sc3ncn[nH]3)c(Sc3ncn[nH]3)nc2c1	85*	nt	-16
C1=CSC(=C2SC=CS2)S1	59*	45	+
O=C1NC(=S)N(c2ccccc2)C(=O)/C1=C\c1ccoc1	107	69*	-21
COc1cc(OC)cc(C(=O)Nc2cc(NC(=O)c3ccco3)ccc2OC)c1	99	9	48*
Cc1cc(C)nc(SCc2csc(N)n2)n1	98	1	-24
CCCCCOc1ccc(NC(=O)C(C)(C)C)cc1	nt	5	6
CC(C)OCC(O)CN (centres undefined)	102	-1	32*
O=C(Nc1ccccc1)Nc1nnc(C(F)(F)F)s1	110	-10	-5
O=C1c2ccccc2C(=O)c2c1oc1c3c(ccc21)OCN(CC1CCCO1)C3 (centres undefined)	88*	1	-27
SMILES	Polio RdRp inh	MbtI inh	MenB inh
C=C(C)CN(CC)c1nc(N)c2c(N)nc3c(c2c1C#N)CC(=O)N3C12CC3CC(CC(C3)C1)C2	102	-18	-2
CCOc1cc(C#N)c(-n2nnc3c(sc4nc(C)cc(C)c43)c2=O)cc1OCC	78*	nt	nt
Cc1sc2nc(CC(=O)N3CCCC3)[nH]c(=O)c2c1C	75*	67	-53
Cc1n[nH]c(=S)n1Cc1ccccc1	99	17	7
CSc1ncccc1C(=O)NCc1ccccc1C(F)(F)F	99	-3	-5
COc1ccc(C2(CNC(=O)c3ccccc3)CCOCC2)cc1	nt	-17	nt
Cc1noc(C)c1CSCC(=O)c1cc(C)n(-c2ccccc2)c1C	105	-2	-26
NC(=O)Oc1cccc2ccccc12	102	nt	-3
S=c1nc(Cc2ccccc2)[nH][nH]1	96	nt	19
O=C(CCc1c[nH]c2ccccc12)N1CCN(c2ccccc2)CC1	101	-12	2
O=c1ccc(C(F)(F)Cl)c[nH]1	103	-12	nt
CCN1CCN(CCC(=O)Nc2ccc(C)cc2)CC1	100	-1	37*
O=C(CSc1cccc[n+]1[O-])c1cc2ccccc2o1	99	98*	nt
CCCNC(=O)C1CN(CC(=O)NC2CCCCC2)c2ccccc2O1 (centres undefined)	98	22	-20
CC(C)(C)c1csc(NC(=O)C(CC(=O)O)NCc2ccco2)n1 (centres undefined)	100	2	-9
COC(=O)c1cc2cccc(OC)c2oc1=O	101	10	15
CCOC(=O)c1ccc(NC(=O)c2ccc(-c3ccc(F)cc3)o2)cc1	102	40	-30
C=CCN(C(=O)c1cn(CC(C)C)c(=O)c2cc(OC)c(OC)cc12)c1ccccc1	101	-5	-3
N#CCn1ccn(-c2ccc(F)c(Cl)c2)c(=O)c1=O	103	-9	-13
O=C(Cc1ccccc1)Nc1sc2c(c1C(=O)Nc1ccc(Cl)cc1)CCCC2	71*	nt	nt
CCc1cc2c3c(c(=O)oc2cc1OCC(=O)O)CCCC3	103	114	-12
Cc1cnc(C(=O)OCCOc2ccc(Br)cc2)cn1	106	9	12
COCCNC(=S)Nc1ccn(C)n1	100	5	13
CC(=O)Nc1cccc(C(=O)OCCN2C(=O)c3ccccc3C2=O)c1	103	1	3
CCCCN(C)C(=O)C1CCC(CNS(=O)(=O)c2ccc3c(c2)CC(C)N3C(C)=O)CC1 (centres undefined)	15*	nt	nt
SMILES	Polio RdRp inh	MbtI inh	MenB inh
C1CCN(c2nc(N3CCCC3)nc(N3CCNCC3)n2)C1	100	-22	33*
Cc1ccc(CNC(=O)Nc2cn(CC(C)C)c(=O)c3ccccc23)cc1	28*	nt	nt
O=C(N/N=C1\CCS(=O)(=O)c2ccc(F)cc21)c1ccc(O)cc1	101	4	3
CCOC(=O)Cc1nnc(SCc2ccc(C#N)cc2)n1Cc1ccco1	101	1	-7
O=C(c1ccno1)c1cc(F)ccc1O	100	-4	nt
S=c1nccc(-c2ccc3c(c2)CCO3)[nH]1	97	24	-40
COc1ccc(OC)c(CNC(=O)CSc2c3c(nc4cc(Cl)ccc24)CCCC3)c1	74*	nt	nt
COc1ccc(C(=O)CSc2nnc(-c3ccco3)c(-c3ccco3)n2)cc1	98	54	30*
COc1ccc(S(=O)(=O)C(F)(F)F)cc1S(=O)(=O)C(F)(F)F	101	-3	5
COc1ccc(CCNC(=O)C2C3C=CC(C3)C2C(=O)O)cc1OC (centres undefined)	101	nt	-13
N#Cc1c(N)cc(N)nc1SCc1ccc(Cl)c(Cl)c1	101	-5	-17
O=C1CCc2nc3ccccc3n21	95	5	-21
CCOC(=O)CSc1nn(C)c(=S)s1	nt	25	nt
O=C(COC(=O)/C=C/c1cccs1)Nc1nc2ccccc2s1	105	1	9
CCC(C#CCN1CCOCC1)OC(C)=O (centres undefined)	109	nt	10
COCCNCc1c(C(=O)O)c(C)n(Cc2ccccc2C)c1C	101	3	-6
Fc1ccc(/C=N/c2nnc3nc[nH]n23)cc1	88*	nt	-4
CCOc1ccc(C(=O)Nc2nc3cc4c(cc3s2)OCO4)cc1	97	93	9
CCOc1ccc(N2C(=O)CC(Sc3nccc(C)n3)C2=O)cc1 (centres undefined)	104	32	-10
CCn1c(SCC(=O)c2ccc(C)cc2)nnc1C1CC1	99	6	25
CC(C)NC(=O)CSc1nc2ccccc2s1	105	30	-31
COc1cc(Cl)c(C)cc1NC(=S)N(CCN1CCCCCC1)Cc1ccco1	101	6	-22
COc1cc(/C=C2/SC(=S)N(NC(C)=O)C2=O)ccc1O	155	nt	i
CCCCCCCc1c(C#N)c(N)[nH]c(=S)c1C#N	69*	97*	-52

High-throughput results (PubChem BioAssay)
